Records with an inconclusive call do not appear. Activity calls are given as the source filed them. How the source made its calls: active means hit-call score of the fitted dose curve at least 0.9, where 1 is the maximum; inconclusive means response in the unintended direction; inactive means score below 0.9.

The experiment relates to Brachyury (BRA), TBXT (gene 6862). The experiment is described as follows: CCTE_Deisenroth_DEVTOX-GLR_Ecto_BRA: CCTE's DevTox GLR-Ecto Assay Evaluation of Brachyury (BRA) Protein Expression, Deisenroth Lab. As to the method:
CCTE_Deisenroth_DEVTOX-GLR_Ecto assay is a cell-based, multiplex-readout assay that uses RUES2-GLR, a human pluripotent cell line, with measurements taken at 48 hours after chemical dosing in a 384-well microplateCCTE_Deisenroth_DEVTOX-GLR_Ecto_BRA is 1 of 4 assay components calculated from the CCTE_Deisenroth_DEVTOX-GLR_Ecto assay and it measures an the percentage of cells in an mesoderm state. Using a type of inducible fluorescent protein reporter, gain-of-signal activity can be used to understand changes in gene expression with fluorescent microscopy. The percentage of BRA+ cells are determined by calculating the number of BRA+ cells divided by the cell count. To generalize the intended target to other relatable targets, this assay component is annotated to the transcription factor intended target family, where the subfamily is T-box protein.Data from the assay component CCTE_Deisenroth_DEVTOX-GLR_Ecto_BRA was analyzed as 1 assay endpoint. The endpoint is the percent BRA+ cell population minus the 0.2% DMSO control in the CCTE_Deisenroth_DEVTOX-GLR_Ecto assay. Furthermore, this assay endpoint can be referred to as a secondary readout, because this assay has produced multiple assay endpoints where this one serves as a measure of mesoderm differentiation.
All assay protocols are aligned to the DevTox GLR-Endo assay workflow (Gamble 2022). Cells are seeded into 384-well microplates for 24 hours prior to initiating differentiation in defined media for a total duration of 48 hours. A total of two chemical exposures are administered in 24-hour intervals during the 48-hour differentiation period. At the assay termination point, cells are fixed and stained with a fluorescent dye demarcating the nucleus. High-content imaging is used to acquire brightfield and fluorescent channel images across 5 fields per well. Cell identification and mean biomarker fluorescence intensities are calculated with image analysis software to determine the total cell counts for viability assessment and the biomarker expression frequency for each lineage-dependent assay. A typical experimental design tests a 10-point concentration series (1 nM - 200 uM) for 28 compounds in single technical replicate. Assay plate controls include non-differentiated pluripotent cells (baseline control), lineage-specific differentiated cells (differentiation control), and DMSO solvent exposed differentiated cells (solvent control). Experiments typically comprise a minimum of four experimental replicates (n=4).
By AC50 is commonly meant the midpoint of the concentration-response curve, whichever way the signal moves. As to `Nc1cccc2c1C(=O)N(C1CCC(=O)NC1=O)C2=O` (stereo not given), the AC50 is 39.1 µM (active).
As to `O=c1[nH]cc(F)c(=O)[nH]1`, the AC50 is 1.95 µM (active).
In the case of `CCCC(CCC)C(=O)O`, the compound was classed as inactive.
Turning to `O=C1NC(=O)C(c2ccccc2)(c2ccccc2)N1`, the compound was called inactive.
The same measure, in the same setting: then `CS(=O)(=O)OCCCCOS(C)(=O)=O`, with “inactive”.
In the case of `CC1=C(/C=C/C(C)=C/C=C/C(C)=C\C(=O)O)C(C)(C)CCC1`, the AC50 is 143 µM (active).
Take `CC/C(=C(/CC)c1ccc(O)cc1)c1ccc(O)cc1`: the result was inactive.
On the same count and under the same terms, then `CC(C)(c1ccc(O)cc1)c1ccc(O)cc1`, with “inactive”.
On to `O=C1NS(=O)(=O)c2ccccc21`, for which the call was inactive.
As for `CN(Cc1cnc2nc(N)nc(N)c2n1)c1ccc(C(=O)N[C@@H](CCC(=O)O)C(=O)O)cc1`, the call was inactive.
As for `CC1=C(/C=C/C(C)=C/C=C/C(C)=C/C(=O)O)C(C)(C)CCC1`, the AC50 was 142 µM (active).
As to `CC(=O)Nc1ccc(O)cc1`, the compound was called inactive.
In the case of `CCN(CC)CCNC(=O)c1c(C)[nH]c(/C=C2\C(=O)Nc3ccc(F)cc32)c1C`, the AC50 was 1.12 µM (active).
On to `CC1(C)S[C@@H]2[C@H](NC(=O)Cc3ccccc3)C(=O)N2[C@H]1C(=O)O`, for which the call was inactive.
On the same count and under the same terms, in the case of `Nc1nc2ncc(CNc3ccc(C(=O)N[C@@H](CCC(=O)O)C(=O)O)cc3)nc2c(=O)[nH]1` it was “inactive”.

These data come from PubChem BioAssay AID2284425 (EPA ToxCast).
